# The sample as a whole holds a higher share of hits than the screen did.
# ER stress surv – ER stress cell death inhibition; AID 1010; 48,000 compounds, 0.33% hits; CSM14.1 thapsigargin ER stress survival, ATP luminescence; relative survival (cellular ATP), % at 15 µg/mL (by protocol);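 active means survival measured by cellular ATP above 50% at 15 µg/ml in the first screen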;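 further: cell death triggered by about 15 µM thapsigargin; ATP read 24 h after thapsigargin was added; plate controls were thapsigargin with DMSO for no effect and DMSO without thapsigargin for full effect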
# * hit, by the source's call.
SMILES,ER stress surv
O=C(Nc1ccc(-c2nc3ncccc3o2)cc1)c1ccc(-c2ccc(Br)cc2)o1,-3.9
COc1ccccc1CNC(=O)c1ccc(C)cc1,6.3
Cc1ccc(C(=O)N/C(=C/c2cccnc2)c2nc3ccccc3[nH]2)cc1,-2.2
COc1ccc(C(=O)N2CCN(c3cccc(C)c3C)CC2)cc1OC,4.8
CCOC(=O)c1cnn(-c2ncnc3sc(CC)cc23)c1N,9.3
Cc1ccc(C2Nc3ccccc3NC3=C2C(=O)CC(c2ccccc2)C3)cc1 (stereo not given),49.0
COc1ccc(Cl)cc1C(=O)Nc1ccc(Cl)cc1,3.4
COc1ccccc1C1Nc2ccccc2NC2=C1C(=O)CC(c1ccccc1)C2 (stereo not given),-0.2
COc1ccc(C2CC(=O)C3=C(C2)Nc2ccccc2NC3c2ccc([N+](=O)[O-])cc2)cc1OC (stereo not given),-1.9
COc1ccc(C2CC(=O)C3=C(C2)Nc2ccccc2NC3c2cccc(Br)c2)cc1OC (stereo not given),122.2*
CCOC(=O)CP(=O)(c1ccccc1)c1ccccc1,6.0
COc1ccc(C2CC(=O)C3=C(C2)Nc2ccccc2NC3c2cc(C)ccc2C)cc1 (stereo not given),115.7*
COc1ccccc1CNC(=O)c1ccc(OC)c(OC)c1,10.8
O=[N+]([O-])c1ccc(O)c(/C=N/Nc2nnc(-c3ccccc3)c(-c3ccccc3)n2)c1,5.7
COc1cc2c(cc1NCc1ccncc1)oc1ccccc12,93.4*
Cc1ccc(P(=O)(CSC(=N)N)c2ccc(C)cc2)cc1,58.4*
COc1cc2c(cc1NCc1ccc([N+](=O)[O-])cc1)oc1ccccc12,7.9
COc1ccc(-c2cc(C3CC3)nc(SC)c2C#N)cc1,9.9
CN(C)CC(O)CN(c1ccccc1)S(=O)(=O)c1ccc([N+](=O)[O-])cc1 (stereo not given),-13.7
O=C(CC(=S)c1cccs1)c1ccncc1,60.9*
COc1ccc(NC(=O)C(=O)NCc2ccc(Cl)cc2)cc1Cl,1.1
O=C1NN(c2ccccc2)C(=O)/C1=C/c1cccc(Cl)c1,-8.6
CCc1cc2c(N3CCCCC3)ncnc2s1,-0.7
COc1ccc(C2CC(=O)C3=C(C2)Nc2ccccc2NC3c2ccc(Cl)c(Cl)c2)cc1OC (stereo not given),12.2
FC(F)(F)Oc1ccc(N=Cc2c[nH]c3ccccc23)cc1,17.5
SMILES,ER stress surv
CN(C)c1nccc(N(Cc2ccccc2)Cc2ccccc2)c1C#N,82.6*
COCC(=O)Nc1cc(Cl)ccc1C,4.0
COc1cc(OC)cc(C(=O)Nc2cc(-c3nc4cc(Cl)ccc4o3)ccc2C)c1,6.7
CCCOC(=O)C1=C(C)NC2=C(C(=O)CC(c3ccc(OC)cc3)C2)C1c1ccc(OCc2ccccc2)c(OC)c1 (stereo not given),6.3
O=C(NCC1CCCO1)/C(=C/c1ccc(-c2ccccc2Cl)o1)NC(=O)c1ccccc1 (stereo not given),87.2*
CCOC(=O)C1=C(O)/C(=C/c2ccc(N(C)C)cc2)SC1=Nc1ccc(OC)cc1,10.3
O=C(Nn1cnnc1)c1cccc(Cl)c1,13.0
COc1cc2c(cc1OC)C(CC(=O)Nc1ccc(C)cc1C)=NC(C)(C)C2,53.0*
COc1ccc(C(=O)NC(C)C2COc3ccccc3O2)c(OC)c1 (stereo not given),1.3
Cc1ccc(NC(=O)CC(=O)NN)cc1,-5.1
Cc1ccc(C2(c3ccc(C)cc3)CC2C(=O)Nc2ccncc2)cc1 (stereo not given),-1.3
Nc1nnnn1CC(=O)OCC(=O)c1ccccc1,8.4
O=c1[nH]c(=O)n(Cc2ccc(F)cc2)c(O)c1/C=C1/C=CC=N1,0.4
O=C1CC(c2ccccc2)CC2=C1C(c1ccc(-c3ccccc3)cc1)Nc1ccccc1N2 (stereo not given),7.9
COc1ccc(C2CC(=O)C3=C(C2)Nc2ccccc2NC3c2ccccc2)cc1 (stereo not given),19.4
COc1ccc(C2Nc3ccccc3NC3=C2C(=O)CC(c2ccc(OC)c(OC)c2)C3)cc1 (stereo not given),5.3
CCOc1ccccc1C1Nc2ccccc2NC2=C1C(=O)CC(c1ccc(OC)cc1)C2 (stereo not given),18.8
Cc1ccc(S(=O)(=O)NC(=O)Oc2ccc3oc(=O)sc3c2)cc1,6.8
CCOc1ccc(C2Nc3ccccc3NC3=C2C(=O)CC(c2ccccc2)C3)cc1 (stereo not given),99.8*
CSc1ccc(C2Nc3ccccc3NC3=C2C(=O)CC(c2ccccc2)C3)cc1 (stereo not given),91.4*
COc1ccc(-c2nc3ccccc3c(C(=O)NC(C)(C)C)c2C)cc1,-1.6
O=C(Nc1nc(-c2cccc3ccccc23)cs1)c1ccc(Cl)cc1,8.2
COc1ccc(C2Nc3ccccc3NC3=C2C(=O)CC(C)(C)C3)cc1OCc1ccccc1 (stereo not given),7.3
CC(=O)CC(=O)Nc1cc(Cl)ccc1C,64.7*
O=C(N/C(=C/c1cccs1)c1nc2ccccc2[nH]1)c1ccccc1,-1.8
SMILES,ER stress surv
O=C(NC1CCCCC1Cc1ccco1)c1cccc2ccccc12 (stereo not given),-8.2
COC(=O)c1c(NC(=O)CCC(=O)O)sc(C)c1-c1ccc(C)cc1,0.4
COc1ccc(/C=C(/NC(=O)c2ccc(C(C)(C)C)cc2)C(=O)N2CCCC2)cc1OC,0.1
CCOc1ccc(C2Nc3ccccc3NC3=C2C(=O)CC(c2ccc(OC)cc2)C3)cc1 (stereo not given),0.9
Cc1ccc(-c2ccc(-c3nnc(N)o3)s2)s1,1.1
COc1ccc(C2CC(=O)C3=C(C2)Nc2ccccc2NC3c2cc(OC)ccc2OC)cc1 (stereo not given),1.3
COc1ccc(C2CC(=O)C3=C(C2)Nc2ccccc2NC3c2ccc(F)cc2)cc1OC (stereo not given),13.3
O=C(/C=C/c1ccccc1)Nc1ccc(Cl)cc1Cl,1.3
Cc1cccc(C(=O)NC(NC(=O)c2cccc(C)c2)c2ccc(Br)cc2)c1,4.8
COc1cc2c(cc1NCc1ccc3c(c1)OCO3)oc1ccccc12,-5.7
COc1ccc(C2CC(=O)C3=C(C2)Nc2ccccc2NC3c2ccccc2Br)cc1 (stereo not given),7.6
CN(C)CCN(Cc1ccccc1)c1ccnc(N(C)C)c1C#N,-4.0
COc1ccc(C(=O)N/C(=C\c2ccc(Cl)cc2)C(=O)NCC2CCCO2)cc1 (stereo not given),0.2
O=C(NCc1ccncc1)c1cccs1,18.4
Cc1ccc(C(=O)Nc2ccc(S(=O)(=O)N3CCCC3)cc2)cc1,0.1
CN1CCN(c2ccc(/C=C3\NC(=S)NC3=O)cc2[N+](=O)[O-])CC1,-2.4
Cc1ccc(OCC(=O)NNC(=O)c2ccc(O)cc2O)c(C)c1,2.4
Cc1n[nH]c(=S)n(/N=C/c2ccc3c(c2)OCO3)c1=O,10.5
C=CCN1C(=O)/C(=C\c2cc(OC)cc(OC)c2)SC1=S,8.0
CCCCOC(=O)C1=C(C)NC2=C(C(=O)CC(c3ccccc3)C2)C1c1ccco1 (stereo not given),68.1*
CC(NC(=O)c1ccc(S(=O)(=O)N2CCCCC2)cc1)C12CC3CC(CC(C3)C1)C2 (stereo not given),108.4*
CC(=O)Nc1ccc(S(=O)(=O)Nc2ccccc2Br)cc1,5.3
O=C(N/N=C\c1ccccn1)c1c[nH]c2ccccc12,21.1
COc1ccc(C2CC(=O)C3=C(C2)Nc2ccccc2NC3c2cccc(C(F)(F)F)c2)cc1OC (stereo not given),134.6*
O=C(Oc1ccc([N+](=O)[O-])cc1)c1ccccc1Cl,14.3
CC1=C(C(=O)OCC2CCCO2)C(c2ccc(F)cc2)C2=C(CCCC2=O)N1 (stereo not given),3.2
O=C(Nc1nc2ccc3ccccc3c2s1)c1ccc(Cl)s1,0.5

# High-throughput results from PubChem BioAssay.
